In PubChem BioAssay (EPA / NIEHS) one finds outcome and AC50 data, which are given here for 30 compounds.

More than one record can exist for a structure, and the calls need not agree. The source made the active and inactive calls. How the source made its calls, unless noted: active means hit-call score of the fitted dose curve at least 0.9, where 1 is the maximum; inconclusive means response in the unintended direction; inactive means score below 0.9.

The first assay deals with Peroxisome proliferator-activated receptor gamma (Homo sapiens) (UniProt P37231). Put plainly: OT_PPARg_PPARgSRC1_1440: Odyssey Thera (OT) 24-hour Protein-Complementation Assay for Peroxisome Proliferator-activated Receptor Gamma/ SRC-1 Co-activator (AID 2283388).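 Further: nuclear to cytoplasmic ratio of reconstituted Venus YFP fluorescence in fixed imaged cells.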
Sequence of Peroxisome proliferator-activated receptor gamma (Homo sapiens) (P37231 whole entry, looked up): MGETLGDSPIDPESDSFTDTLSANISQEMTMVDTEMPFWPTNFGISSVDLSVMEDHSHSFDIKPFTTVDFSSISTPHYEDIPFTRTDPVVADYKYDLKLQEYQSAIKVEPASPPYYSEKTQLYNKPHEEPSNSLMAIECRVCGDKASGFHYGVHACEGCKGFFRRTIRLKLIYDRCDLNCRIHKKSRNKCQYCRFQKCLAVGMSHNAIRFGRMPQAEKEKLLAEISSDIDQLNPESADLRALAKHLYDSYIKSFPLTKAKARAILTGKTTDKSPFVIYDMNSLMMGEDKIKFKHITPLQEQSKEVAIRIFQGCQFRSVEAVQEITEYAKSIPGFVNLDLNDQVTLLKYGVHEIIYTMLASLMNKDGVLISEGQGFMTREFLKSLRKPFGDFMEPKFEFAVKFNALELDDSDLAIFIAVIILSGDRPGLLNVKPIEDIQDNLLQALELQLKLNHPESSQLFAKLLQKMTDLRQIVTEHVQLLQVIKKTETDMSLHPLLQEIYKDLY
Settings: not given
A digest of the protocol:
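Readout is the 488 nm N/C fluorescence ratio from fixed, Draq5-stained HEK293T cells after 24 h compound exposure. Cells carried transiently transfected PPARg and SRC-1 fused to Venus fragments, transfected 48 h before treatment.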
Regarding `CC(C)OC(=O)Nc1ccccc1`, the outcome was inactive.

Consider `CCCCCCCCSC(=O)Oc1cc(Cl)nnc1-c1ccccc1`, for which the result was inactive. The same measure, in the same setting: the same measure for `OCc1ccco1`: “inactive”; for `CCCCOCCOC(C)=O`: “inactive”; for `CCN1CCC2(CC1)COc1cc3c(cc12)N(C(=O)c1ccc(-c2ccc(-c4nnc(C)o4)cc2C)cc1)CC3`: “inactive”. Consider `Cc1ccc2ccccc2c1C`, for which the compound was classed as inactive. The same measure, in the same setting: as for `O=C(Nc1ccc2[nH]ccc2c1)c1cc2cc(F)ccc2n1Cc1cccc(F)c1`, the entry is “inactive”. Turning to `C=C(C)C(=O)[O][Sn]([CH2]CCC)([CH2]CCC)[CH2]CCC`, the AC50 was 0.0287 µM (active) and the compound was classed as inactive. Turning to `CCOP(=S)(OCC)SCSP(=S)(OCC)OCC`, the compound was classed as inactive.

Consider `C=CC(=O)OCCCCCC(C)C`, for which the result was inactive. Still for that read-out and setting: as for `CC(C)(c1ccc(OCC2CO2)cc1)c1ccc(OCC2CO2)cc1` (centres undefined), the entry is “inactive”; as for `Cl/C=C\C[N+]12CN3CN(CN(C3)C1)C2`, “inactive”. Take `CC(C)(OO)c1ccccc1`: the compound was called inactive. Still for that read-out and setting: as for `Cc1ccc(N)cc1Cl`, the entry is “inactive”; as for `C1CCC(NC2CCCCC2)CC1`, “inactive”; as for `C=CC#N`, “inactive”.

`O=C1C(Cl)=C(Cl)C(=O)c2ccccc21`: the AC50 was 11.8 µM (active). On to `CCC[CH2][Sn]([Cl])([Cl])[Cl]`, for which the result was inactive. Consider `Oc1cccc2cccnc12`, for which the compound was called inactive.

In the case of `C[C@H]1CCCC(=O)CCC/C=C/c2cc(O)cc(O)c2C(=O)O1`, the result was inactive. Still for that read-out and setting: as for `[O-][Cl+2]([O-])O`, the entry is “inactive”; as for `CC(C)C1CCC(Cc2ccc(Cl)cc2)C1(O)Cn1cncn1` (centres undefined), “inactive”; as for `CC(C)(c1ccccc1)c1ccc(O)c(C(C)(C)c2ccccc2)c1`, “inactive”. On the same count and under the same terms, as for `C[C@@H]1C[C@@H]([C@H](O)CC2CC(=O)NC(=O)C2)C(=O)[C@@H](C)C1`, the entry is “inactive”; as for `Cc1ccccc1C(=O)Nc1cccc(OC(C)C)c1`, “inactive”.

Read-out in another assay: not listed separately
Description: CEETOX_H295R_11DCORT: CeeTox H295R High-throughput Steroidogenesis Assay for 11-Deoxycortisol (11DCORT) (AID 2283432; active means hit-call score of the fitted dose curve at least 0.9, where 1 is the maximum; inactive means score below 0.9;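 on AC50: human adrenal H295R cells prestimulated with 10 µM forskolin for 48 h; 11-deoxycortisol secreted into the medium measured by LC-MS/MS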). The following applies: actives raise or lower the signal. A digest of the protocol: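 Adrenal carcinoma line H295R, run per OECD 456 with minor changes, was forskolin-stimulated (10 uM, 48 h) before a 48 h chemical exposure at 0.1% DMSO. Secreted 11-deoxycortisol was quantified by HPLC-MS/MS.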
As to `O=C(Nc1ccc2[nH]ccc2c1)c1cc2cc(F)ccc2n1Cc1cccc(F)c1`, the AC50 was 3.48 µM (active). Still for that read-out and setting: as for `CCOP(=S)(OCC)SCSP(=S)(OCC)OCC`, the figure is 18.6 µM (active). As for `CN(CCCC(=O)c1cccnc1)N=O`, the compound was classed as inactive. `C=CC(=O)N(C)C`: the result was inactive. As for `C1CCC(NC2CCCCC2)CC1`, the result was inactive. With `Nc1ccc(-c2ccc(N)c(Cl)c2)cc1Cl`, the compound was called inactive. The same measure, in the same setting: as for `CCOP(=S)(OCC)SCCS(=O)(=O)CC`, the entry is “inactive”; as for `CCCCCCCCC(=O)NCc1ccc(O)c(OC)c1`, “inactive”.
